High-throughput results as filed in PubChem.
The list is not random: actives were taken first. Their share in the collection is about 27%.
CYP2C9 inhib: blockers of cytochrome P450 2C9 activity – biochemical, luminescence, ADME assay, primary screen. inhibition, % at 5 µM. CYP2C9 Supersomes, luciferin-H conversion. 20% of 96,000 active. P11712;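 active means blocking of liver enzyme CYP2C9 beyond about 50% at 5 µM, limit read from the data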
sEH inhibitor: soluble epoxide hydrolase inhibitors, primary screen, biochemical, human sEH; AID 707, 2007; 0.34% of 91,000 active; Bifunctional epoxide hydrolase 2 (Homo sapiens), P34913; inhibition, % at 2 µM; recombinant human sEH enzymatic activity assay; in the data active means inhibition above about 80%
Target sequence (P34913 whole entry, looked up): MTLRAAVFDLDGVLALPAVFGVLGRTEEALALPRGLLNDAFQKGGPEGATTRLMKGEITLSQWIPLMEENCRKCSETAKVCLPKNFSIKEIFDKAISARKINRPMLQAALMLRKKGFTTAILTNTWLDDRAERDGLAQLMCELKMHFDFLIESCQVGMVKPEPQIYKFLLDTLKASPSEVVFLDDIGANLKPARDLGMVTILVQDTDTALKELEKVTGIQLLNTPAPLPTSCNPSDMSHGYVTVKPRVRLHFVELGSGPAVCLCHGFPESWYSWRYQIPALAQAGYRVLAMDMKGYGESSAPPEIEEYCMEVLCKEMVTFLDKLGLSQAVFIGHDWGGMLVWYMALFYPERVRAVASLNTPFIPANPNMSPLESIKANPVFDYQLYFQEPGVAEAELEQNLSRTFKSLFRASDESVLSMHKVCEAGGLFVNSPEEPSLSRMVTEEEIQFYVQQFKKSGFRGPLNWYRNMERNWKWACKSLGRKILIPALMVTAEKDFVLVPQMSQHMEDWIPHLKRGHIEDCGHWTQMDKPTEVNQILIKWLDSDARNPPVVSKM
CYP2C19 inhib: blockers of cytochrome P450 2C19 activity – biochemical, luminescence, ADME assay, primary screen; 21% of 96,000 active; inhibition, % at 5 µM; CYP2C19 Supersomes, luciferin-H EGE luminescence, 30 min; P33261;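 active means CYP2C19 inhibition above a set limit at 5 µM in the primary screen, cut at about 50% in these data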;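 further: plate controls were negative control wells for no effect and 2.5 mM tranylcypromine positive control for full effect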
CYP2C19 activ: human CYP2C19 activators, primary screen, biochemical, luminescence; 96,000 tested, under 10 active; Cytochrome P450 2C19 (Homo sapiens), P33261; activation factor at 5 µM; recombinant CYP2C19, luciferin-H EGE luminescence; active compounds read high; 0 = fully inhibited enzyme, 1 = untreated enzyme;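 active means activation factor of at least 2 at 5 µM in the primary screen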;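 further: 0 = wells with 2.5 mM tranylcypromine and 1 = vehicle-only wells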
sEH activator: soluble epoxide hydrolase activators, primary screen, biochemical, human sEH. purified human sEH enzymatic activity, activator screen. activation, % at 2 µM. 0.04% of 91,000 active; in the data active means activation above about 37%
CYP2C9 act: human CYP2C9 activators, primary screen, biochemical, luminescence; Cytochrome P450 2C9 (Homo sapiens), P11712; recombinant CYP2C9, luciferin-H conversion; active compounds read high; factor 1 = untreated enzyme, 0 = blocked; activation factor at 5 µM; 1.4% of 96,000 active; AID 1024, 2008;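 active means activation factor of 2 or more for CYP2C9 at a 5 µM dose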;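 further: 0 = sulfaphenazole-blocked wells and 1 = vehicle-only wells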
* hit, by the source's call; . = no result given.

SMILES	CYP2C9 inhib	sEH inhibitor	CYP2C19 inhib	CYP2C19 activ	sEH activator	CYP2C9 act
Cc1cc(N2CCOCC2)nc(NCc2ccccc2)n1	-2.4	5.2	73.8*	0.3	-6.4	1
CCn1nnnc1-c1ccc(OC)c(S(=O)(=O)Nc2ccc(C)c(C)c2)c1	62.1*	-16.6	48.7	0.5	17.2	0.4
COCCOC(=O)C1=C(C)OC(N)=C(C#N)C1c1ccc2c(c1)OCO2 (stereo unspecified)	67.9*	13.8	80.4*	0.2	-15.4	0.3
Nc1nnnn1/N=C/C=C/c1ccccc1	21.4	.	13.3	0.9	.	0.8
CS(=O)(=O)Nc1nnc(Cc2ccccc2)s1	.	-10.7	.	.	13.6	.
CCCC1(CCC)NC(=O)N(CC(=O)N2CCN(C(=O)c3ccco3)CC2)C1=O	20.4	2.0	-12.3	1.1	0.9	0.8
Cn1nc(C(F)(F)F)c(C(=O)Nc2ccc(F)cc2F)c1Sc1ccc(Cl)cc1	24.3	.	61.2*	0.4	.	0.8
COc1ccc(OC)c(S(=O)(=O)N(C)CC(=O)Nc2cc(Cl)ccc2OC)c1	.	3.2	.	.	-3.0	.
O=C(NCCCc1ccccc1)c1ccccc1O	90.1*	21.1	97.1*	0	-20.0	0.1
Cc1cc(C(=O)CN2C(=O)c3ccccc3C2=O)c(C)n1Cc1cccs1	.	-8.2	.	.	6.1	.
Cc1nc(C)n(CC(O)COc2ccc3cc(Br)ccc3c2)n1 (stereo unspecified)	-6.2	-10.9	36.1	0.6	8.8	1.1
COc1ccc(-c2nc3c(c(=O)n(C)c(=O)n3C)n2CC2CC(c3ccccc3)=NO2)cc1OC (stereo unspecified)	.	5.2	.	.	-5.0	.
COc1ccc(S(=O)(=O)N(CC(=O)N/N=C/c2cccs2)c2cc(C)cc(C)c2)cc1OC	59.8*	0.5	52.6*	0.5	-1.5	0.4
N#CC1=C(N)Oc2cc(O)ccc2C1c1cccs1 (stereo unspecified)	74.3*	5.3	75.9*	0.2	-5.2	0.3
O=C(Cc1c(F)cccc1Cl)Nc1ccncc1	70.6*	0.8	81.5*	0.2	-1.0	0.3
CCOC(=O)c1sc(NC(=S)NC(=O)c2cccc(Cl)c2)c(C(=O)OCC)c1C	-0.6	8.9	-7.9	1.1	-6.4	1
N#C/C(=C\N1CCOCC1)c1ccccc1	23.5	-14.9	57.1*	0.4	12.6	0.8
Clc1ccc(SCCn2ccnc2)cc1	59.9*	.	89.7*	0.1	.	0.4
CS(=O)c1nc(-c2ccc(Br)cc2)cc(-c2ccccc2)c1C#N (stereo unspecified)	82.6*	.	57.0*	0.4	.	0.2
COc1ccc(CNC(=O)c2ccc(=O)oc2)cc1OC	23.3	-9.9	38.8	0.6	7.6	0.8
CN(C)S(=O)(=O)c1cccc2nsnc12	11.6	-2.4	16.4	0.8	2.5	0.9
Cc1ccc(N(C(C)C(=O)N2CCC(C)CC2)S(C)(=O)=O)cc1C (stereo unspecified)	-21.7	-9.6	21.8	0.8	12.1	1.2
COC(=O)C1CCN(S(=O)(=O)c2ccc(NC(C)=O)cc2)CC1	-4.8	-0.7	23.2	0.8	-0.2	1
C=CCN1C(=O)C(O)(CC(=O)c2ccc(N)cc2)c2ccccc21 (stereo unspecified)	-10.6	8.6	60.0*	0.4	-5.3	1.1
Cc1ccc(N2C(=O)CSCC2=O)cc1	-24.0	-2.5	-9.2	1.1	4.8	1.2
SMILES	CYP2C9 inhib	sEH inhibitor	CYP2C19 inhib	CYP2C19 activ	sEH activator	CYP2C9 act
O=C(Nc1ccc2oc(-c3ccncc3)nc2c1)c1ccccc1F	67.5*	27.3	40.9	0.6	-28.2	0.3
CCCCOC(=O)c1ccc(NC(=O)CSc2nncn2C)cc1	27.0	-4.4	46.0	0.5	4.4	0.7
CCOC(=O)NC(NCCc1ccccc1)(C(F)(F)F)C(F)(F)F	53.4*	-9.7	63.4*	0.4	12.8	0.5
Cc1ccc(Nc2nc(-c3sc(NC(=O)c4cccc(Cl)c4)nc3C)cs2)cc1	8.3	55.9	39.9	0.6	-53.2	0.9
CN(C)c1ccc(CN(C(=O)COc2ccccc2)C2CCS(=O)(=O)C2)cc1 (stereo unspecified)	41.7	-4.8	31.0	0.7	3.5	0.6
CCCC1=C(C(=O)OCC)C(c2ccc(F)cc2)n2ncnc2N1 (stereo unspecified)	75.5*	-13.6	54.8*	0.5	12.9	0.2
O=S(=O)(/N=C(/Nc1ccccc1F)c1ccccc1)c1ccccc1	41.2	-5.7	62.8*	0.4	3.9	0.6
Cc1cc(C)nc(NC2=NCC(=O)N2c2ccc3c(c2)OCCO3)n1	-1.0	2.5	6.7	0.9	-2.4	1
Cc1cc(C)nc(/N=C2\NC(=O)CC3C(=O)NCCN23)n1 (stereo unspecified)	.	10.6	.	.	-9.9	.
CCn1c(C(=O)N2CCc3ccccc3C2)cc2oc3ccccc3c21	53.1*	-14.8	55.3*	0.4	13.4	0.5
CN(C)S(=O)(=O)c1ccc(C(=O)OCC(=O)c2ccc(OC(F)F)cc2OC(F)F)cc1	48.4	-22.7	85.5*	0.1	22.7	0.5
Cc1ccc(NC(=O)C2CCCN(S(=O)(=O)c3cnc[nH]3)C2)cc1C (stereo unspecified)	86.0*	56.1	90.5*	0.1	-56.5	0.1
CC1CCCCC1NS(=O)(=O)c1ccc(S(=O)(=O)N2CCCC2)cc1 (stereo unspecified)	79.4*	3.8	79.3*	0.2	-5.3	0.2
COc1ccc(C2C(C(N)=O)=C(C)Nc3nc(-c4cccc(Cl)c4)nn32)cc1OC (stereo unspecified)	40.6	13.2	56.0*	0.4	-12.0	0.6
COc1ccc(NCc2nnc(SCC(=O)c3ccc(OC)cc3)o2)cc1	-100.9	30.1	22.4	0.8	-29.9	2*
CC(=O)Nc1cc(S(=O)(=O)Nc2ccc(C)cc2)c(C)cc1C	19.0	-7.7	13.0	0.9	7.9	0.8
COc1ccccc1OCc1nnc(SCC(=O)NCc2ccco2)n1-c1ccccc1	.	-2.7	.	.	5.2	.
CCOc1ccccc1CNn1nnnc1N	.	-3.0	.	.	3.6	.
Fc1ccccc1COc1ccc(/C=N/NC(=S)NCc2ccccc2)cc1	.	-3.5	.	.	2.7	.
COc1ccc2cc(CN(Cc3cccnc3)Cc3nnnn3Cc3ccccc3)c(=O)[nH]c2c1	89.8*	0.5	93.1*	0.1	0.5	0.1
O=C(CSc1nnc(COc2cccc3cccnc23)o1)N1CCN(C(=O)c2ccco2)CC1	.	11.5	.	.	-8.6	.
COC(=O)C1CCN(C(=O)c2ccc(SC)cc2OC)CC1	12.3	.	99.0*	0	.	0.9
CN(C)S(=O)(=O)c1ccc(NC(=O)c2ccc(Br)o2)cc1	42.7	9.3	54.2*	0.5	-11.4	0.6
